The list is not random: actives were taken first. Their share in the collection is about 19%.
DT40 TDP1 no CPT: qHTS for Inhibitors of human tyrosyl-DNA phosphodiesterase 1 (TDP1): qHTS in cells in absence of CPT | DT40 Tdp1-/- hTDP1 cells, no CPT, ATP luminescence, 48 h | Potency, µM (doses to about 46.2 µM), for inactives: top-dose activity change, negative = growth inhibition, actives largely listed as inhibitors | actives 15% (n = 420,000) | AID 686978, 2013; note: potency is the fitted concentration of half-maximal effect; nearly all actives have a fitted effect of over 55% in size
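Growth of hTDP1-complemented DT40 Tdp1-knockout cells is measured by ATP luminescence after at least 48 hr compound exposure at 37 °C, with DMSO substituting for the 20 nM CPT used in the parallel screen.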
HT1080 IDH1KD tx: qHTS for induction of synthetic lethality in tumor cells producing 2HG: qHTS for the HT-1080-IDH1KD cell line. HT-1080 IDH1 knockdown viability, ATP luminescence, 48 h. Potency, µM (top dose mostly 46.1 µM), for inactives: top-dose activity, negative = toxicity, hits mostly cytotoxic. actives 2% (n = 360,000);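 note: potency is the fitted concentration of half-maximal effect; 0% = DMSO wells and -100% = cell-free medium wells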
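Assay cells: HT-1080 with IDH1 knockdown, 750 per well, RPMI/5% FBS. Exposure: 48 h at 37 °C following 2 h pre-incubation. Read: CellTiter-Glo luminescence; fitted concentration-response, curve class assigned.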
IL-1B inflam inh: qHTS for Inhibitors of Inflammasome Signaling: IL-1-beta AlphaLISA Primary Screen | AID 743279, 2014 | activity change, % at 57.5 µM | actives 4.7% (n = 360,000) | THP-1 LPS/ATP IL-1B secretion, AlphaLISA, 16 h; stronger effect = lower value; in the data active = activity change below about -50%; inconclusive = mostly about -30% to -49%
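THP-1 cells pretreated 1 hr with compounds (up to 57.5 uM final), then stimulated with LPS (250 ng/mL final) plus ATP (1.25 mM final); secreted IL-1B measured by AlphaLISA after 16 hr, decreased signal indicating inhibition.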
HT1080NT lethal: qHTS for induction of synthetic lethality in tumor cells producing 2HG: qHTS for the HT-1080-NT fibrosarcoma cell line | HT-1080-NT fibrosarcoma viability, CellTiter-Glo ATP luminescence, 48 h | Potency, µM (doses to about 46.1 µM), for inactives: at the top dose activity, negative = less viability, hits mostly cytotoxic | actives 1.6% (n = 360,000) | AID 686970, 2013;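 note: NT is the 2HG producing partner of a matched IDH1 knockdown line; potency is the fitted concentration of half-maximal effect; 0% = DMSO-treated cells and -100% = media-only wells without cells; nearly all actives have a fitted effect of over 55% in size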
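750 cells/well, RPMI + 5% FBS; 2 h settle, compound pin-transfer, 48 h at 37 degrees C. CellTiter-Glo 10 min RT, luminescence. Normalized to DMSO and media-only wells.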
TDP1 cell CPT: qHTS for Inhibitors of human tyrosyl-DNA phosphodiesterase 1 (TDP1): qHTS in cells in presence of CPT. chicken DT40 Tdp1-/-;hTDP1 cells + 20 nM CPT, ATP luminescence, 48 h. Potency, µM (series often up to 46.2 µM), for inactives: at the top dose activity change, negative = growth inhibition, hits mostly inhibitors. actives 12% (n = 420,000). AID 686979, 2013; note: potency is the fitted concentration of half-maximal effect; nearly all actives have a fitted effect of over 55% in size
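Chicken DT40 Tdp1-/- cells complemented with human TDP1, 400 cells/well, exposed to compounds plus 20 nM camptothecin for at least 48 h at 37 C; viability read as ATP content by CellTiter-Glo luminescence.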
Active calls of the source: *; i = inactive; ? = inconclusive; . = not tested or not shown; [ ] = remark or other dose. Unless noted, calls come from the whole dose curve; as a rule, active = well fitted curve in the direction sought with a large enough effect; inconclusive = small, poorly fitted or top-dose-only effect, or another doubt; inactive = no such curve, though single readings can be large; an effect the other way counts as inactive or inconclusive. Unless noted, % is set by controls: 0 for no effect and ±100 for the full control effect.

SMILES | DT40 TDP1 no CPT | HT1080 IDH1KD tx | IL-1B inflam inh | HT1080NT lethal | TDP1 cell CPT
COCCn1c(C)cc(C(=O)COC(=O)c2cncc(Br)c2)c1C | ? | 24% | -11 | 10% | ?
O=C(c1ccc(COc2ccc(Cl)cc2)cc1)N1CCCCC1 | ? | -9% | -63* | -7% | ?
O=C(NCc1ccccc1)C1CCC(CNS(=O)(=O)c2ccc(Br)s2)CC1 (stereo unspecified) | -22% | . | . | . | -28%
CC(=O)N1c2ccccc2N=C(c2ccc(C(F)(F)F)cc2)C1C(=O)NC(C)C (stereo unspecified) | 23µM* | -14% | 42 | -8% | 21µM*
COc1ccccc1NC(=O)CCCOc1cc(=O)n(C)c2ccccc12 | 21µM* | . | . | . | ?
CC(C)NC(=O)C1(C)CCN1C(=O)C1(c2ccccc2)CCCC1 (stereo unspecified) | ? | 2% | 52 | -3% | ?
COC(=O)[C@]12CCCCC=C1N(Cc1cccc3ccccc13)C(=O)[C@H](CC(=O)N1CCC(c3ccccc3)CC1)C2 | 15µM* | -10% | -26 | -3% | ?
Cn1c(Cl)c(C(=O)Nc2ccc(Cl)cc2)c2ccccc21 | 16µM* | -23% | 56 | -4% | ?
Cn1cc(CN2CCOc3ccc(C(O)C4CCCCC4)cc3C2)cn1 (stereo unspecified) | 12µM* | . | . | . | ?
Cc1ccccc1CCNC(=O)c1ccc2c(c1)c(C)c(C)n2Cc1ccccc1 | ? | . | . | . | 18µM*
Cc1cc(C(=O)Nc2cccc3cccnc23)ccc1[N+](=O)[O-] | ? | -6% | 2 | -10% | -18%
Cc1ccc2c(c1)cc1c(=O)n(CC(=O)NCc3ccccn3)nc(C)n12 | 12% | 3% | 5 | 12% | -2%
O=C(COCCOCCOCC(=O)Nc1c(I)cc(I)c(C(=O)O)c1I)Nc1c(I)cc(I)c(C(=O)O)c1I | -12% | . | . | . | 3%
Cc1ccccc1S(=O)Cc1ccc(C(=O)NC2CCCCCC2)o1 (stereo unspecified) | ? | . | . | . | 18µM*
COc1ccccc1CCNC(=O)c1ccoc1C | -19% | -1% | 0 | 4% | -25%
O=C(c1ccc(CNc2c(NC3CCCCC3)c(=O)c2=O)cc1)N1CCc2ccccc21 | -8% | 1% | 0 | 2% | 1%
Cc1ccc(NC(=O)c2ncn(CCCNCCCc3ccccc3)n2)cc1C | 21µM* | ? | -28 | -18% | ?
Cc1c(-c2ccnc3cc(C(=O)O)nn23)cnn1C | -16% | 16% | 10 | 11% | 5%
Clc1ccc(CN2C3=NCCCN3c3ccccc32)cc1 | 21µM* | -27% | -29 | ? | 26µM*
CC(NC(=O)Cc1ccccc1)C(=O)O (stereo unspecified) | -7% | 8% | 4 | 0% | -25%
CC(=O)Nc1ccc(-c2cc(N)n(-c3ccccc3)n2)cc1 | -23% | -5% | -5 | 6% | -20%
S=C1NC(c2ccccc2)N2C(=S)NC(c3ccccc3)N12 (stereo unspecified) | -20% | 11% | -7 | 14% | 2%
CCSc1ccc2nnc(-c3cccc(F)c3)n2n1 | ? | ? | -18 | 1% | -25%
Cc1ccc(Nc2nc(-c3cccnc3)nc3ccccc23)cc1 | 8.2µM* | ? | -67* | ? | 18µM*
NS(=O)(=O)c1ccc(NC(=O)c2cccc3cc4ccccc4nc23)cc1 | 5.2µM* | ? | ? | 4% | 5.8µM*
SMILES | DT40 TDP1 no CPT | HT1080 IDH1KD tx | IL-1B inflam inh | HT1080NT lethal | TDP1 cell CPT
O=C(OCc1cn([C@H]2CN(C(=O)c3cccs3)[C@@H](c3ccccc3)C[C@@H]2O)nn1)c1ccccc1 | 15µM* | 1% | 21 | -1% | ?
O=C(NCc1ccco1)c1ccc2c(c1)N(Cc1ccc(F)cc1)C(=O)c1ccccc1S2(=O)=O | 15µM* | . | . | . | ?
Cc1ccc(NC(=O)C2CCN(S(=O)(=O)c3cnc[nH]3)CC2)cc1C | -1% | 4% | 19 | 4% | -8%
COc1ccc(OC)c(NC(=O)c2cccc(NC(=O)c3ccccc3)c2)c1 | ? | -3% | -57* | 2% | ?
CCN(CC)C(=O)COc1ccc2oc(C)c(C(=O)OC(C)C)c2c1 | 16µM* | 8% | 28 | 7% | ?
CCc1nn(CCCC(=O)NCc2ccc(OC(C)C)cc2)c(=O)c2cc3occc3n12 | 12µM* | 10µM* | -9 | 12µM* | ?
O=C(NCCN1CCOCC1)c1cc(Cl)ccc1Cl | 17% | -1% | 0 | -14% | -8%
CC1(C)Oc2ccc3ccc(=O)oc3c2/C(=C/Nc2ccc(O)cc2)C1=O | ? | -19% | -81* | ? | -21%
CSc1nnc2[nH]c(=O)cc(C)n12 | -8% | . | . | . | 12%
O=c1c2cc(Cl)ccc2nc(-c2ccc(Cl)c(Cl)c2)n1O | 5.2µM* | 14% | 15 | 1% | 5.2µM*
COCCN=C1NN=C(c2ccc(NC(C)=O)cc2)CS1 | -20% | -18% | 54 | -19% | -2%
C#CNC(=O)C1(CC=C)CCNCC1 | 1% | 8% | 4 | 8% | 6%
Cc1c(C)c2c(OCC(=O)N3CCC[C@H]3C(=O)O)cc3c(c2oc1=O)CCC(C)(C)O3 | -2% | -9% | -6 | -12% | 7%
COc1ccc(C(C)=O)cc1COC(=O)c1cccnc1SC | -13% | -2% | 23 | -6% | 0%
Cc1noc(C)c1COC(=O)c1cnc(Cl)c(Cl)c1 | 16% | ? | -54* | ? | 22%

High-throughput results from PubChem.
